Results on 42 sequences are retold here after article PMC7819943, “Rice protein-binding microarrays: a tool to detect cis-acting elements near promoter regions in rice”.

Whole data set: some 68,000 sequences, median “fluorescence intensity (a.u.)” near 9,100, cut for the highest 2% near 16,000. The sample holds the highest values, similar sequences and a random draw of the others, so the mix is not that of the screen.

OsWRKY34, sequence (Q0JBA9 entry or part of it): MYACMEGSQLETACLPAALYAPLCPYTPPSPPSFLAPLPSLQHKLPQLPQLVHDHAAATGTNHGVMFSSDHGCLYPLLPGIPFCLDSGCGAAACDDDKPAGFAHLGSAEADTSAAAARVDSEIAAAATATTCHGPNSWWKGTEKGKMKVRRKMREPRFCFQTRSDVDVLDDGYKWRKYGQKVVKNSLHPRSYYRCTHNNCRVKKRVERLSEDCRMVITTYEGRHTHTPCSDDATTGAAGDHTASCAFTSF

The test deals with OsWRKY34 (Oryza sativa, UniProt Q0JBA9 1-250). In words: protein-binding microarray (RPBM); PBS, 2% BSA, 51.3 ng/ul salmon testes DNA, 50 uM zinc acetate, 200 nM TF, 25 C, 1 h; high values mean tight binding. The settings on record: protein: recombinant; tags: N-terminal polyhistidine and DsRed monomer fusion (pET32a); label: CyDye5-dUTP incorporated in the synthesized complementary strand; 3' TTTTT single-stranded linker to array surface; dsDNA, one strand shown. Summed up:
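In PBS with 2% BSA, salmon testes DNA and 50 µM zinc acetate, 200 nM protein was incubated on a custom Agilent array at 25 °C for 1 h and then washed off. The array had been made double-stranded by primer extension with Cy5-dUTP and blocked with 2% BSA. The proteins were transcription factors fused N-terminally to polyhistidine and DsRed, expressed in E. coli BL21-CodonPlus and purified on Ni–NTA. The binding signal is per-feature fluorescence intensity (arbitrary units) from an Axon 4000B scanner.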
Take “GGTCCCGTTCCGATCCTCACTCGGTCACTCATCTTTCCTTCGGAGTCACCTAGTGCAG”: the binding signal is 8730 fluorescence intensity (a.u.).
For the sequence “CATATTTTAATTTTAATGTATGACACCGTTGACTTTTCGACGGAGTCACCTAGTGCAG”, the binding signal was 16000 fluorescence intensity (a.u.).
Then “CCCGTCTCCTCGCCTGCCGATCTCCATCCTGCTAGCAGAGCGGAGTCACCTAGTGCAG”, with 8930 fluorescence intensity (a.u.).
Next, “TTTCCCACGTTTTGTCATTTTTTCAGCTATATATTAATTTCGGAGTCACCTAGTGCAG”: 12000 fluorescence intensity (a.u.).
Turning to “TAGGTGAGGGCGGTGCGCTTGTCGACGGGGTTGAAGGGGACGGAGTCACCTAGTGCAG”, the binding signal is 10700 fluorescence intensity (a.u.).
Regarding “TTTACAGTTGATTTTGACGGGTTTGTTGGCGAGGATTTTTCGGAGTCACCTAGTGCAG”, the binding signal is 9360 fluorescence intensity (a.u.).
For “ATCCCCACCGTTGACCGAAGTTGACCTCCAAGAATCCTGACGGAGTCACCTAGTGCAG”, the binding signal is 13800 fluorescence intensity (a.u.).
Regarding “CTTATTTCAAATGTGTGGGTATACATATGTGCACATATATCGGAGTCACCTAGTGCAG”, the binding signal is 8440 fluorescence intensity (a.u.).
For the sequence “CACACAGCATCGTTTGGATTAATCACCGAACCGATCGACCCGGAGTCACCTAGTGCAG”, the binding signal was 8400 fluorescence intensity (a.u.).
On to “TCCCTCTCTCTCTCTCTCTTCGTTTCCGCGCGCGCGCGCGCGGAGTCACCTAGTGCAG”, for which the binding signal was 9340 fluorescence intensity (a.u.).
With “TTACTACTACCACTCGTTTTCTTGGCTTGGTTTGGTTTGGCGGAGTCACCTAGTGCAG”, the binding signal was 13000 fluorescence intensity (a.u.).
On to “ACGCGCCGCAACGCAACTTCCATGGACGCATCTGGACCACCGGAGTCACCTAGTGCAG”, for which the binding signal is 8130 fluorescence intensity (a.u.).
Next, “CGAGAGAGAGAGGGGAGGGTTTTGGGTTGTGCTTAGGTTTCGGAGTCACCTAGTGCAG”: 13100 fluorescence intensity (a.u.).
Next, “GCGGCGCGGCGGGGAGGAGGGAGGGGTGGCGTTGAGGTGGCGGAGTCACCTAGTGCAG”: 19300 fluorescence intensity (a.u.).
Then “CTCTCTGTGTCTCCGCCGCCGCCGCCTCCGCCGCTCGCCGCGGAGTCACCTAGTGCAG”, with 8060 fluorescence intensity (a.u.); and “GCTTCTTCCGTTGCAATTCCATTCTCCTCTCTCTCCTGCTCGGAGTCACCTAGTGCAG”, with 11400 fluorescence intensity (a.u.); and “CTCTCGGTCGTCGGCCTCGTCCTCCGGGCCGGCATTCATCCGGAGTCACCTAGTGCAG”, with 8560 fluorescence intensity (a.u.).
Take “CCTCCTTTGTTCTTGCTCCTCTTTGCACGCAAAGAATCGGCGGAGTCACCTAGTGCAG”: the binding signal was 9110 fluorescence intensity (a.u.).
Consider “AACGTACTAATGCATGACACCGTTGACTTTTTTTCAACGTCGGAGTCACCTAGTGCAG”, for which the binding signal was 40400 fluorescence intensity (a.u.).
For the sequence “TTATACTCCCTCCGTTTCGAAATGTTTGACGCCGTTGACTCGGAGTCACCTAGTGCAG”, the binding signal was 11400 fluorescence intensity (a.u.).
For the sequence “GTAGCAATGGGCGGCGGGGAGCGGGGCTGAGCGGCAGCCGCGGAGTCACCTAGTGCAG”, the binding signal was 8150 fluorescence intensity (a.u.).
Next, “TCTACGAGGGTTTTTGCGCTTTTGTTGCTCTCCGCTCCGCCGGAGTCACCTAGTGCAG”: 8160 fluorescence intensity (a.u.); “CGTTGGAACGTGCGGGTGTGGGGAAACTGAGGGTGAGGATCGGAGTCACCTAGTGCAG”: 8600 fluorescence intensity (a.u.); “ATTCCGTTAGCATTTGTCCTGCCATGGCCTATTCTGCCAGCGGAGTCACCTAGTGCAG”: 10400 fluorescence intensity (a.u.).
Take “TCTGGTTGATTGATCGATTTGGGGAATTGGGGATCTAGCTCGGAGTCACCTAGTGCAG”: the binding signal is 12000 fluorescence intensity (a.u.).
“ATTTTTTTTGTCAAACTGCCACGAAAGCGTCACGTTAATACGGAGTCACCTAGTGCAG”: the binding signal is 8240 fluorescence intensity (a.u.).
In the case of “CTATTATCTCCAGGGTGGGGTGGGGCCCATACGGCCAGGACGGAGTCACCTAGTGCAG”, the binding signal is 10400 fluorescence intensity (a.u.).
“ATTCTTCATTCTTTTTGTGTGTGTTTCAGTGTGTTTGTTTCGGAGTCACCTAGTGCAG”: the binding signal is 15800 fluorescence intensity (a.u.).
In the case of “CACTCCGCTGCCGCCCGCCGGAAGGGGAGGGGAGGAGGGGCGGAGTCACCTAGTGCAG”, the binding signal is 11700 fluorescence intensity (a.u.).
On to “TGCTTGTACAGTTTCCGGTTTCTTTGCCATTTCGTTTACACGGAGTCACCTAGTGCAG”, for which the binding signal was 20000 fluorescence intensity (a.u.).
Regarding “ATGCGGCGGTGGCGGGAGGGAGGGACAGGGTTGGTGAAGTCGGAGTCACCTAGTGCAG”, the binding signal was 17400 fluorescence intensity (a.u.).
Next, “TGGTTATGTGCCACAAATCATATATGCAATTTTGACTATACGGAGTCACCTAGTGCAG”: 9270 fluorescence intensity (a.u.).
Then “CCTTTTTAGTCGGACTTCTTTTTCTTTTTTACCGACTTTGCGGAGTCACCTAGTGCAG”, with 10300 fluorescence intensity (a.u.).
In the case of “CCTACCTCCTACTCCTTATCCTCCACTTCGTCGCATTACACGGAGTCACCTAGTGCAG”, the binding signal is 8750 fluorescence intensity (a.u.).
Then “GTGGAGTGCGGTGGACGGAGCGGCGGGGCGGGGCGGTCAGCGGAGTCACCTAGTGCAG”, with 16700 fluorescence intensity (a.u.); and “CGTGGGTAATTTGGTTCCTCTTCTTTTTTTGGCTTCCTTTCGGAGTCACCTAGTGCAG”, with 8440 fluorescence intensity (a.u.).
Consider “CTGCACATGATTTCAATCTACTATGGACATTCTCACTCTCCGGAGTCACCTAGTGCAG”, for which the binding signal was 12100 fluorescence intensity (a.u.).
For the sequence “GTTTGTGTTCTTGGATTGGGTTGGGTTGGGTTGGTGAGGTCGGAGTCACCTAGTGCAG”, the binding signal was 17600 fluorescence intensity (a.u.).
“AAGGTGGTGGGGCAGGTGGAGCGGGTGGTCGGGGCGACGCCGGAGTCACCTAGTGCAG”: the binding signal was 11300 fluorescence intensity (a.u.).
Then “GCGTGGTTGATTTTTAGTCTTGTCGACTTCGACTTTAAGCCGGAGTCACCTAGTGCAG”, with 9120 fluorescence intensity (a.u.); and “TCTTTTGTCACATCTTTATAATATTGCCCATGGCACATACCGGAGTCACCTAGTGCAG”, with 8490 fluorescence intensity (a.u.); and “CGTGGGCCCCACCCGTGCCAGCTCACCTCATCCCCACCACCGGAGTCACCTAGTGCAG”, with 8940 fluorescence intensity (a.u.).
